Data taken from ChEMBL document CHEMBL1157539, “Thousands of chemical starting points for antimalarial lead identification” (Nature, 2010).
“And” between values parts separate entries of the source, which are not always exact repeats. Identical values can stand only once.

What follows are compounds tested on Plasmodium falciparum (assay: GSK_TCMDC: Inhibition of Plasmodium falciparum 3D7 in whole red blood cells, using parasite LDH activity as an index of growth. Test compounds present at 2uM).
Format: functional
For `CC(Cc1ccc(OCCCCOc2ccccc2)cc1)NCCCc1nc2ccccc2[nH]1` (stereo not drawn), the Inhibition was 97%.
Compound `CCN(CC)CCN1C(=O)C(O)(c2ccccc2Cl)c2c1cc(C(N)=O)cc2C(F)(F)F.Cl` (stereo not drawn) has an Inhibition of 100%.
Compound `Cn1c(C2CC3CCC(C2)N3CC2CCC(NC(=O)/C=C/c3ccc(Cl)c(Cl)c3)CC2)nc2ccccc21` (stereo not drawn) has an Inhibition of 100%.
For `CO/C(=C\C=C\c1cc2cc(Cl)c(Cl)cc2[nH]1)C(=O)N[C@H]1CN2CCC1CC2`, the Inhibition was 82%.
`CCC(C)CN1CCC(N(C)c2cc(NC(=O)c3ccc(F)cc3)ccn2)CC1.O=C(O)C(F)(F)F` (stereo not drawn) gave an Inhibition of 93%.
`O=C(/C=C/c1ccc(Cl)c(Cl)c1)N1CCC(CN2CCC(c3c(-c4ccccc4)[nH]c4ccccc34)CC2)CC1` showed an Inhibition of 100%.
`O=C(/C=C/c1cccc(Cl)c1)NC1CCC(CN2CCC(c3c[nH]c4ccccc34)CC2)CC1` (stereo not drawn) gave an Inhibition of 100%.
For `COC(=O)CN(C(=O)/C=C/c1ccc(Cl)c(Cl)c1)C1CCC(CN2CCC(c3c[nH]c4ccccc34)CC2)CC1` (stereo not drawn), the Inhibition was 100%.
In the case of `CC[C@H]1CN2CC[C@H]1C[C@@H]2[C@@H](O)c1ccnc2ccc(OC)cc12.Cl`, the Inhibition is reported as 100%.
With `CC(Cc1ccc(OCCCCOc2ccccc2)cc1)NCCCn1ccnc1` (stereo not drawn) the Inhibition was 100%.
`CC(C)CNCc1ccc(-c2ccc(CN(C(=O)Nc3ccccc3)C3CCN(Cc4ccccc4)CC3)cc2)cc1.O=C(O)C(F)(F)F` gave an Inhibition of 100%.
With `Cc1ccc2[nH]cc(C3CCN(CC4CCC(NC(=O)/C=C/c5ccc(Cl)c(Cl)c5)CC4)CC3)c2c1` (stereo not drawn) the Inhibition was 100% and 94%.
`COCC(=O)N(Cc1ccccc1-c1cccc(CNCCc2ccccc2)c1)C1CCN(Cc2ccccc2)CC1.O=C(O)C(F)(F)F` was tested, and the Inhibition was 93%.
Compound `Br.Cc1ccccc1C1=CCN(CCCN2c3ccccc3Sc3ccc(Cl)cc32)CC1` has an Inhibition of 90%.
With `CN(c1ccnc(Nc2ccc(CS(C)(=O)=O)cc2)n1)C1CCN(Cc2ccccc2)CC1` the Inhibition was 83%.
In the case of `O=C1Nc2cccc3c2C1(CCCCN1CC=C(c2c[nH]c4ncccc24)CC1)CCC3` (stereo not drawn), the Inhibition is reported as 92%.
Compound `CO[C@@H]1C[C@@H](C(=O)Nc2ccccc2)N(c2ccc(C#N)c3ccccc23)C1` has an Inhibition of 98%.
`CC[C@H]1CN2CC[C@H]1C[C@@H]2[C@@H](O)c1ccnc2ccccc12` gave an Inhibition of 98%.
In the case of `O=C(/C=C/c1ccc2ccccc2c1)NC1CCC(CN2CCC(c3c[nH]c4ccccc34)CC2)CC1` (stereo not drawn), the Inhibition is reported as 100%.
In the case of `Cc1c(C(=O)N[C@@H](C)c2ccccc2)c2cc(O)c(Br)cc2n1C1CCCCC1`, the Inhibition is reported as 98%.
Work on `CN(c1ccc(NC(=O)CCOc2ccccc2)cc1)C1CCN(Cc2cccc(O)c2)CC1.O=C(O)C(F)(F)F` yielded an Inhibition of 89%.
Work on `CC(=O)N(Cc1cccc(-c2cccc(CNCc3ccc4c(c3)OCO4)c2)c1)C1CCN(Cc2ccccc2)CC1.O=C(O)C(F)(F)F` yielded an Inhibition of 95%.
Work on `COc1cccc(C(=O)C2CC2CN2CC=C(c3c[nH]c4cccc(Br)c34)CC2)c1` (stereo not drawn) yielded an Inhibition of 96%.
For `Cc1c(C)c2c(c(C)c1O)CC[C@](C)(C(=O)NC1CCC(CN3CCC(c4c[nH]c5ccccc45)CC3)CC1)O2` (stereo partly drawn), the Inhibition was 96% and 85%.
For `CC(C)C[C@H](Nc1ccc(C#N)c2ccccc12)C(=O)N[C@@H]1CCCc2ccccc21.O=C(O)C(F)(F)F`, the Inhibition was 99%.
For `CC(C)CNCc1cccc(-c2ccc(CN(C(=O)NC3CCCCC3)C3CCN(Cc4ccccc4)CC3)cc2)c1.O=C(O)C(F)(F)F`, the Inhibition was 97%.
In the case of `CC(=O)C1(c2ccccc2)CCN(CCC2(c3ccc(Cl)c(Cl)c3)CN(C(=O)Nc3cc(F)cc(F)c3)CCO2)CC1` (stereo not drawn), the Inhibition is reported as 86%.
`CN(c1cc(NC(=O)c2cccs2)ccn1)C1CCN(Cc2cccc(F)c2)CC1.O=C(O)C(F)(F)F` was tested, and the Inhibition was 94%.
For `FC(F)(F)c1ccc(NC(=S)NC2CCC(CN3CCC(c4c[nH]c5ccccc45)CC3)CC2)cc1` (stereo not drawn), the Inhibition was 100%.
Work on `CN1CC=C(c2c[nH]c3ccc(Br)cc23)CC1` yielded an Inhibition of 88%.
`CC[C@H]1CN2CC[C@@H]1C[C@H]2[C@H](O)c1cc(N2CCC(O)CC2)nc2ccc(OC)cc12` was tested, and the Inhibition was 99%.
For `N#Cc1ccc(N(CC(=O)NCCc2ccc(F)cc2)CC2CC2)c2ccccc12.O=C(O)C(F)(F)F`, the Inhibition was 91%.
In the case of `CC[C@H]1CN2CC[C@H]1C[C@H]2[C@H](O)c1cc(-c2ccc(OC(F)(F)F)cc2)nc2ccc(OC)cc12.Cl`, the Inhibition is reported as 98%.
In the case of `O=C(/C=C/c1ccc([N+](=O)[O-])cc1)NC1CCC(CN2CCC(c3c[nH]c4ccccc34)CC2)CC1` (stereo not drawn), the Inhibition is reported as 100%.
With `O=C(/C=C/c1cccs1)NC1CCC(CN2CCC(c3c[nH]c4ccccc34)CC2)CC1` (stereo not drawn) the Inhibition was 82%.
Compound `CC(C)CN1CCC(N(C)c2cc(NC(=O)c3cccc(F)c3)ccn2)CC1.O=C(O)C(F)(F)F` has an Inhibition of 97%.
For `C[C@H](Cc1ccc(OCCCCCCOc2ccccc2)cc1)NC[C@@H](O)c1cc(Br)no1.Cl`, the Inhibition was 94%.
Work on `CC(=O)N(Cc1cccc(-c2ccc(CNCCc3ccccc3)cc2)c1)C1CCN(Cc2ccccc2)CC1.O=C(O)C(F)(F)F` yielded an Inhibition of 99%.
